According to PubChem BioAssay (Tox21):
Values joined by “and” are separate entries in the source; they are usually repeats but may differ in a detail not shown here. Identical values can stand only once. Records with an inconclusive call do not appear. Entries that show only a call come without a potency. Active and inactive are the calls of the source. Calls follow the shape of the dose curve; as a rule, active = well fitted cell-killing curve with a large enough effect in the repeat runs; inconclusive = weak or mixed curves, or effect the other way; inactive = no such curve, though single readings can be large or run the other way.

Test: qHTS assay for identifying genotoxic compounds that show differential cytotoxicity against isogenic chicken DT40 cell lines with known DNA damage response pathways - wild type cell line (AID 743012); also: nearly all actives have a fitted effect of over 60% in size
Conditions: DT40 wild type chicken cells viability, CellTiter-Glo, 40 h; series mostly up to 68.4 µM
Description: U.S. Tox21 Program National Center for Advancing Translational Sciences [NCATS] NIH Chemical Genomics Center [NCGC] U.S. Environmental Protection Agency [EPA] National Institutes of Environmental Health Sciences [NIEHS] National Toxicology Program [NTP] U.S. Food and Drug Administration [FDA] Tox21 Assay Overview: DNA repair pathways play a critical role in cellular homeostasis by repairing DNA damage induced by endogenous processes and xenobiotics. Isogenic chicken DT40 cell lines deficient in different DNA repair pathways can be used to identify genotoxic compounds and aid in characterizing the nature of the DNA damage induced. Two DNA repair-deficient cell lines with disrupted genes, Rad54/Ku70 or Rev3, were used to screen the Tox21 10K compound library. Possible genotoxicity was based on the presence of a significant increase in cytotoxicity in one or more of the DNA repair-deficient cell lines compared to that observed in the parental DNA repair-proficient cell line. CellTiter Glo viability assay (Promega, Madison, WI) was used to measure cell viability in these cells after compound treatment. This assay includes the data from the wild type cell line.
Tox21 Assay Protocol Summary: 300 DT40 wild type cells in 5 uL/well were dispensed into white, solid-bottom 1536-well plates using a Multidrop Combi (ThermoFisher Scientific, Waltham, MA) dispenser. After the assay plates were incubated at 37 C/5% CO2 for approximately 0.5 hour, 23 nL of compounds dissolved in DMSO, positive controls or DMSO only was transferred into the assay plate by a pintool work station (Kalypsys, San Diego, CA). The assay plates were incubated at 37 C/5% CO2 for 40 hours. After 5 uL per well of CellTiter-Glo reagent was added into each well of the assay plates, the plates were incubated for 30 min at room temperature and the luminescence intensity of the plates was measured using a ViewLux (PerkinElmer, Shelton, CT) plate reader.
Potency is read from the fitted curve at half-maximal effect.

Compound | Potency
CCC(Br)(CC)C(=O)NC(N)=O | inactive
O=[Se]=O | 0.541 µM (active)
CC(c1ccc(O)cc1)(c1ccc(O)cc1)c1ccc(O)cc1 | 27.3 µM (active)
Clc1ccc(C(OCCN2CCCCC2)c2ccccc2)cc1 (stereo not given) | 3.59 µM (active)
C=CC(=O)OC | inactive
CCCC(Cn1cncn1)c1ccc(Cl)cc1Cl (stereo not given) | 5.45 µM (active)
CCCCCCC#N | inactive
Cc1ccccc1C(=O)Nc1cccc(OC(C)C)c1 | 48.6 µM (active)
CCN(C)N=O | inactive
IC(I)=C(I)I | 0.611 µM (active)
CCC(C)(NC(=O)c1cc(Cl)c(C)c(Cl)c1)C(=O)CCl (stereo not given) | 6.9 µM (active)
N#CCc1ccccc1 | inactive
O=C(O)C(F)(F)C(F)(F)C(F)(F)C(F)(F)C(F)(F)C(F)(F)C(F)(F)C(F)(F)C(F)(F)F | inactive
CCOc1nc(F)cc2nc(S(=O)(=O)Nc3c(Cl)cccc3Cl)nn12 | inactive
NNC(=O)c1cccnc1 | inactive
Cn1cc[n+](C)c1 (tested in a mixture with another compound) | inactive
COc1cc(CC(C)N)cc2c1OCO2 (stereo not given) | inactive
NS(=O)(=O)C(F)(F)C(F)(F)C(F)(F)C(F)(F)C(F)(F)C(F)(F)C(F)(F)C(F)(F)F | 54.5 µM (active)
COP(=S)(OC)Oc1cc(Cl)c(I)cc1Cl | inactive
C=COC(C)=O | inactive

Compound | Potency
CC(C)(OO)c1ccccc1 | 30.6 µM (active)
N#C/C(N)=C(/N)C#N | inactive
CC(=O)CCC(C)=O | inactive
C=CCCl | inactive
[CH3][Sn]([CH3])([Cl])[Cl] | 54.5 µM (active)
CCOc1ccc(C(C)(C)COCc2cccc(Oc3ccccc3)c2)cc1 | inactive
CCCCCCCCCCOC(=O)c1ccccc1C(=O)OCCCCCCCCCC | inactive
CC(C)N(C(=O)COc1nnc(C(F)(F)F)s1)c1ccc(F)cc1 | 15.4 µM (active)
C[C@H]1CNCCc2ccc(Cl)cc21 | 26.6 µM (active)
CCCC(=O)Cl | inactive
O=C=Nc1ccc(Cl)cc1 | 27.3 µM (active)
CC1(C)CCC(Cc2ccc(Cl)cc2)C1(O)Cn1cncn1 (stereo not given) | 27.3 µM (active)
O=[N+]([O-])C(Br)(CO)CO | 8.41 µM (active) and 6.11 µM (active)
Cc1ccccc1CCl | inactive
C=CCOC(C)=O | inactive
Cc1cc(=O)[nH]o1 | inactive
Cc1ccc(-c2c(Cl)nc(C#N)n2S(=O)(=O)N(C)C)cc1 | 61.1 µM (active)
CCCN(CC1CC1)c1c([N+](=O)[O-])cc(C(F)(F)F)cc1[N+](=O)[O-] | inactive
c1cc2ccc3cccc4ccc(c1)c2c34 | 71.9 µM (active)
Clc1cc(C(Cl)(Cl)Cl)cnc1Cl | inactive
